# About 83,000 compounds went through this panel and 20% of them were active in at least one assay; those are over-represented in the sample as a whole.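 Cells were grown in 96-well plates and exposed to the test compound at a single concentration for 48 hours; results are reported as percent growth, with values below 10 considered active.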 A number with no mark means an inactive call. The source made the active and inactive calls.
# Test system: SK-MEL-5 melanoma
# Assay: NCI-60 one-dose screen, 48 h (100 = growth as untreated, 0 = no growth, -100 = all killed)
# Settings: 10 µM unless noted
row,Structure (SMILES),growth
1,CC(=O)N1N=C(c2ccc(Cl)cc2)CC1c1c(C)nn(-c2ccccc2)c1N(C)Cc1ccccc1 (stereo not given),70.3%
2,CC1(C)CC2(C)CC(=O)C1C(C(=O)O)C2C(=O)O (stereo not given),102%
3,COc1ccc(-c2cnc(SCC(=O)Nc3ccc(-c4nc5ccccc5s4)cc3)n2-c2ccc(OC)cc2)cc1,99.4%
4,COc1ccc2c(c1)[n+](=O)c(C(=O)/C=C/c1cc(OC)c(OC)c(OC)c1)c(C)n2[O-],50.8%
5,Nc1c(C(=O)Nc2cccc(Cl)c2)sc2nc3c(cc12)C(O)CCC3 (stereo not given),28.7%
6,COc1cccc(-c2nc(-c3ccc(N)cc3)co2)c1,85.9%
7,O=C(Nc1ccccc1S)c1ccccc1,114%
8,COc1ccc2c(c1)c(CC(=O)[Se]C)c(C)n2C(=O)c1ccc(Cl)cc1,-63.9% (active)
9,Nc1nc(SCc2cccnc2)c2ncn(C3OC(CO)C(O)C3O)c2n1 (stereo not given),99.5%
10,N#Cc1c(NC(=O)c2ccco2)[n+]([O-])c2cc(Cl)c(Cl)cc2[n+]1[O-],94.8%
11,Cc1[nH]ccc2cc3nc4ccccc4c3cc12,37.8%
12,COC(=O)c1cc2oc(/C=N\NC(=O)c3cc4oc(C)c(C)c4[nH]3)cc2[nH]1,108%
13,O=C(CSc1nnc(-c2cc(-c3ccccc3)nc3ccccc23)o1)c1ccc(Br)cc1,103%
14,O=c1oc2c(cc1-c1ccc([N+](=O)[O-])cc1)C(O)Oc1ccccc1-2 (stereo not given),80.4%
15,CC(C)Sc1nc(Cl)c(C#N)c(-c2ccc(F)cc2)n1,100%

# From PubChem BioAssay (NCI)
